# Rows were chosen to be rich in hits. Some 1.1% of all compounds tested hit in one or more screens of this group.
# HTR5A inv ctr = HTR5A inverse agonism, opioid heterodimer counter-screen | inhibition, % at 9.3 µM | HTR5A cell line, luminescence | 340,000 tested, 0.083% active | P47898; in the data active = inhibition mostly above about 23%, no sharp cut-off; inactive = mostly below about 18%
# HTR5A ag = HTR5A agonism, opioid heterodimer counter-screen; P47898; activation, % at 9.3 µM; AID 504692; HTR5A agonist assay, luminescence, cell-based; 340,000 tested, 0.61% active; in the data active = activation mostly above about 9.5%, no sharp cut-off; inactive = mostly below about 7.6%
# MOR-DOR inv ag = inverse agonists of human mu-delta opioid receptor heterodimerization. P35372+P41143. cell-based MOR-DOR heterodimer luminescence, inverse agonism. inhibition, % at 9.3 µM. 340,000 tested, 0.21% active; in the data active = inhibition above about 22%, passing the limit was not always enough
# Target sequence (P35372 whole entry, looked up): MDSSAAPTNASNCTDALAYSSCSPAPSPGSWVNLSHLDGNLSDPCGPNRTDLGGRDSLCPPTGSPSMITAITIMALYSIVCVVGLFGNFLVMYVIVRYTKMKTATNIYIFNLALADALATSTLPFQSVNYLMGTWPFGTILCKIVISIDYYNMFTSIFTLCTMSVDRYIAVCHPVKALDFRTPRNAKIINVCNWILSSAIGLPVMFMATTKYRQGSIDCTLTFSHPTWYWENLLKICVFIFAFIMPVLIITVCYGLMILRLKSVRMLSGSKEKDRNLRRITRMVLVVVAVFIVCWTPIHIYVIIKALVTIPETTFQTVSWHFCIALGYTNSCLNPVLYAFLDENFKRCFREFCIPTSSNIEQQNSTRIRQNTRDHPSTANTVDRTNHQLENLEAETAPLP
# Target sequence (P41143 whole entry, looked up): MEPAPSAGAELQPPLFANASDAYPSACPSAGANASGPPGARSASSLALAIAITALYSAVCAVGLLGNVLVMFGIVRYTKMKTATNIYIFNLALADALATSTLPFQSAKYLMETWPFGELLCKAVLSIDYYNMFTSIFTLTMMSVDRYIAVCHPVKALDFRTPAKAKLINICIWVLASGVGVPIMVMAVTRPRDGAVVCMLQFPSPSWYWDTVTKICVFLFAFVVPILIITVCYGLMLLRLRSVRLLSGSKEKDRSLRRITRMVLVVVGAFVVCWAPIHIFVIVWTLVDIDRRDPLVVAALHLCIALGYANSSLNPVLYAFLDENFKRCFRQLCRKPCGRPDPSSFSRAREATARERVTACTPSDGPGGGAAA
# OPRM1-OPRD1 ag = OPRM1-OPRD1 heterodimerization agonism; cells, luminescence; activation, % at 9.3 µM; 340,000 tested, 0.3% active; AID 504326
# MOR-DOR ag conf = OPRM1-OPRD1 heterodimer agonism, confirmation; AID 504904; cells, MOR-DOR heterodimerization, luminescence complementation; activation, % at 9.3 µM; 830 tested, 45% active; shares compounds with OPRM1-OPRD1 ag
# HTR5A ag ctr2 = counter-screen for OPRM1-OPRD1 agonists: human HTR5A agonism; shares compounds with OPRM1-OPRD1 ag; HTR5A agonist counterscreen, cell luminescence; activation, % at 9.3 µM; 830 tested, 8% active; AID 504905; in the data active = activation above about 17%
# MOR-DOR inv conf = confirmation of human OPRM1-OPRD1 heterodimerization inverse agonists; shares compounds with MOR-DOR inv ag; cells expressing OPRM1/OPRD1 heterodimer, luminescence; inhibition, % at 9.3 µM; 580 tested, 20% active; AID 504900; in the data active = inhibition above about 32%
# HTR5A inv ctr2 = inverse agonist of human HTR5A in OPRM1-OPRD1 counter-screen | HTR5A-expressing cells, luminescence, inverse agonism | inhibition, % at 9.3 µM | shares compounds with MOR-DOR inv ag | 580 tested, under 10 active; call rule not given here
# Hits are given with their value; - = inactive; . = no result given. Cut-off read from the data, not from the text of the source, unless noted: active = activation above about 18%; inactive = the rest.
SMILES,HTR5A inv ctr,HTR5A ag,MOR-DOR inv ag,OPRM1-OPRD1 ag,MOR-DOR ag conf,HTR5A ag ctr2,others
COc1ccc(C2=NN(CN3C(=O)C(=O)c4ccccc43)C(c3ccc(Br)cc3)C2)cc1 (configuration not stated),-,-,-,-,.,.,
O=C(NNc1cc(Br)c(O)c(Br)c1)c1ccccc1,-,-,79,-,.,.,MOR-DOR inv conf=75;HTR5A inv ctr2=-
CCOC(=O)N1CCN(C(=O)CSc2nnc(Cn3c(=O)sc4ccccc43)n2C)CC1,-,-,-,-,.,.,
CCCC1Cc2c(sc(N)c2C#N)CO1 (configuration not stated),-,-,-,-,.,.,
CCCC(C(=O)NNC(=O)c1cc(C)oc1C)c1ccccc1 (configuration not stated),-,-,-,-,.,.,
CCOC(=O)C1(CCOc2ccccc2)CCN(Cc2cnc(C)s2)CC1,-,-,-,72.0,80.0,-,
OC(CNC1CCCc2ccccc21)COc1ccc2ccccc2c1 (configuration not stated),-,-,-,42,31,-,
Cn1nc(C(=O)OCC(=O)N2CCc3ccccc32)c2ccccc2c1=O,-,-,-,-,.,.,
COc1ccc(NC(=O)CN2CCOCC2)cc1S(=O)(=O)N1CCCCC1,-,-,-,-,.,.,
CC(=O)Nc1ccc(CN2CCC(CO)(CCOc3ccccc3)CC2)cc1,-,-,-,-,.,.,
COCC(=O)OC1CCn2c1nc1c2C(=O)C(C)=C(NC(C)=O)C1=O (configuration not stated),-,-,-,22.6,-,-,
COc1ccc(-n2c3c(cc(C(=O)NNc4ccccc4C)c2=O)C(=O)CC(C)(C)C3)cc1,-,-,-,99.4,132.5,-,
O=C(CN1C(=O)NC2(CCCC2)C1=O)Nc1ccc(C(F)(F)F)cc1,-,-,-,-,.,.,
COc1ccc(NC(=O)CN2CCc3ccccc3C2)cc1S(=O)(=O)N1CCOCC1,-,-,-,50.9,-,-,
NNc1nc(-c2ccccc2)cc(-c2ccccc2O)n1,-,-,-,-,.,.,
CC(=O)NC1=NC(=O)/C(=C/c2cc(C)n(-c3ccc(NC(C)=O)cc3)c2C)S1,-,-,-,60,-,-,
Fc1cccc(NC(=S)NCc2ccccc2Cl)c1,-,-,-,-,.,.,
CCc1ccc(S(=O)(=O)N2CCN(c3ccccc3OC)CC2)cc1,-,-,-,-,.,.,
Cc1ccc(CNC(=O)C2CCC(=O)N(C3CCCC3)C2)c(F)c1F (configuration not stated),-,-,-,-,.,.,
CCOc1ccc(N2C(=O)CC(NC3CCN(C(=O)c4ccc(F)cc4)CC3)C2=O)cc1 (configuration not stated),-,-,-,-,.,.,
CN1C(=O)/C(=C2/C=Cc3ccccc3N2CCCS(=O)(=O)O)SC1=S,-,-,31.8,-,.,.,MOR-DOR inv conf=-;HTR5A inv ctr2=-
CCN(CC)Cc1c(O)ccc2occ(C(=O)c3ccccc3)c12,-,-,-,-,.,.,
O=C1/C(=C/c2ccccc2)Nc2ccccc21,-,-,36,-,.,.,MOR-DOR inv conf=-;HTR5A inv ctr2=-
Cn1cc(Cl)c(-c2n[nH]c(=S)n2C2CCCCC2)n1,-,-,-,-,.,.,
C[N+](C)(C)CCC(=O)N1C/C(=C/c2ccccc2)C(=O)/C(=C\c2ccccc2)C1,-,-,-,-,.,.,
SMILES,HTR5A inv ctr,HTR5A ag,MOR-DOR inv ag,OPRM1-OPRD1 ag,MOR-DOR ag conf,HTR5A ag ctr2,others
O=C1Nc2ccc(Cl)cc2C12Nc1ccccc1-c1nnc(SCc3ccccc3F)nc1O2 (configuration not stated),-,-,50,-,.,.,MOR-DOR inv conf=-;HTR5A inv ctr2=-
Cc1cc(N2CCN(C)CC2)ccc1NC(=O)c1ccc(-c2ccc(Cl)cc2)o1,-,-,-,26.2,44.5,-,
COc1ccc2[nH]c(C)c(CCNC(=S)Nc3cccc(C)c3)c2c1,-,-,-,-,.,.,
Cc1ccc2nsnc2c1NC(=S)NC(=O)c1ccco1,-,-,-,-,.,.,
O=C(NNC(=S)NCC1CCCO1)c1cc(Br)ccc1Cl (configuration not stated),-,-,33,-,.,.,MOR-DOR inv conf=-;HTR5A inv ctr2=-
Cc1ccc(NC(=O)Cn2c(O)c(N=NC(N)=S)c3ccccc32)cc1,-,-,-,20.3,-,-,
CCOC(=O)C1(CCOc2ccccc2)CCN(Cc2ccccc2O)CC1,-,-,-,-,.,.,
O=S(=O)(CCN1CCOCC1)c1ccccc1,-,-,-,-,.,.,
Cc1cccc2nc3c(nc12)-c1ccccc1C3=O,-,-,40,-,.,.,MOR-DOR inv conf=-;HTR5A inv ctr2=-
Fc1ccc(NC(=S)Nc2nccs2)cc1,-,-,29,-,.,.,MOR-DOR inv conf=-;HTR5A inv ctr2=-
Cc1cc(N2CCN(c3ccc([N+](=O)[O-])c4cccnc34)CC2)c2ccccc2n1,-,-,-,36,52,-,
FC(F)(F)c1cnc(Nc2ccc(N3CCOCC3)cc2)c(Cl)c1,-,-,-,28.1,-,-,
Cc1ccc(-n2cc(CNC(C)Cn3cncn3)c(-c3ccc(F)cc3)n2)cc1 (configuration not stated),-,-,-,-,.,.,
O=C(Cc1ccc(F)cc1)OCC(=O)c1cc2ccccc2o1,-,-,48,-,.,.,MOR-DOR inv conf=-;HTR5A inv ctr2=-
COC(=O)c1cc(NS(=O)(=O)c2ccc(C)c3ccccc23)ccc1N1CCOCC1,-,-,-,-,.,.,
COc1cc(/C=N/N=C2/C(=O)Nc3ccccc32)cc(OC)c1O,-,-,-,-,.,.,
CCOc1ccc(CCNC(=O)c2ccc(Cl)c(S(=O)(=O)N3CCOCC3)c2)cc1OCC,-,-,-,-,.,.,
Cc1cc(Cl)ccc1OCCCC(=O)N/N=C/c1cccc([N+](=O)[O-])c1,-,-,-,21,-,-,
CC(=O)Nc1ccc(S(=O)(=O)NC2=C(N3CCN(Cc4ccccc4)CC3)C(=O)c3ccccc3C2=O)cc1,-,-,-,55,69,-,
CCN1CCN(Cc2ccc(NC(=O)c3ccc(C)c(NC(=O)c4c[nH]c5cc(C(F)(F)F)ccc5c4=O)c3)cc2C(F)(F)F)CC1,-,-,-,47,39,-,
Cc1ccc(C)c(-n2cc(CNC(C)Cn3cncn3)c(-c3ccccc3)n2)c1 (configuration not stated),-,-,-,39.5,36.3,-,
CC(=O)Nc1nc(-c2cccs2)cs1,-,-,-,-,.,.,
Cc1ccc(NC(=S)NNc2ncc(C(F)(F)F)cc2Cl)cc1,-,-,54.7,-,.,.,MOR-DOR inv conf=-;HTR5A inv ctr2=-
O=C(COC(=O)c1ccccc1C(=O)OCC(=O)NCCc1c[nH]c2ccccc12)NCCc1c[nH]c2ccccc12,-,-,-,-,.,.,
O=C(CN1C(=O)C(=O)c2ccccc21)NC1CCCCC1,-,-,47,-,.,.,MOR-DOR inv conf=48;HTR5A inv ctr2=-
Nc1c(C(=O)Nc2ccc(S(=O)(=O)N3CCCC3)cc2)sc2nc3cc4c(cc3cc12)CCC4,-,-,-,-,.,.,

# Assay outcomes deposited in PubChem by The Scripps Research Institute Molecular Screening Center.
